Assay outcomes deposited in PubChem BioAssay by The Scripps Research Institute Molecular Screening Center.
hcDAF-12 act – H. contortus DAF-12 activation, primary screen; HEK293 hcDAF-12 lit1-tk-luc reporter, luminescence; 0% DMSO, 100% Δ7-dafachronic acid; AID 652067; actives 1.4% (n = 370,000); activation, % at 6.8 µM;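 active means activation above the mean of all tested compounds plus 3 SD, cut at about 5.5% in these data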;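 further: 100% = response to 3 µM Δ7-dafachronic acid high control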
hgDAF-12 ag – hgDAF-12 agonism, primary luciferase screen | activation, % at 6.8 µM | HEK293 GAL4-hgDAF12 UAS-luciferase reporter, agonist luminescence; normalized to butyrate control | actives 1.8% (n = 370,000);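 active means activation above a cutoff set at the mean of all screened compounds plus 3 SD, cut at about 10% in these data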;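 further: 0% = DMSO wells and 100% = sodium butyrate wells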
DAX1 inh-1 – inhibitors of DAX1 repression of SF-1 activated StAR promoter; inhibition, % at 6.8 µM; actives 1.1% (n = 370,000); HEK293T StAR-luciferase reporter, SF-1/DAX-1 repression relief;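 active means inhibition above the mean over all tested compounds plus 3 SD, cut at about 3.6% in these data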;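 further: 0% = DAX-1 cells with DMSO and 100% = cells lacking DAX-1 with DMSO; higher inhibition means more luminescence from relief of DAX-1 repression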
DAX1 inh-2 – NR0B1 (DAX1) inhibition; P51843; HEK293 Gal4-DAX1 luciferase reporter, luminescence; inhibition, % at 6.75 µM; actives 0.99% (n = 340,000); AID 504766;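 active means inhibition above the mean over all tested compounds plus 3 SD, cut at about 4.2% in these data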;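 further: 0% = DAX1-transfected cells with DMSO and 100% = empty-vector control cells with DMSO; inhibition shows as a rise in luminescence from relieved DAX1 repression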
AHR activator – human AHR activation; activation, % at 5 µM; AHR-responsive luciferase reporter cells, luminescence; actives 2.5% (n = 320,000); P35869; in the data active means activation above about 47%;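 further: 0% = vehicle wells and 100% = reference agonist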
Target sequence (P35869 whole entry, looked up): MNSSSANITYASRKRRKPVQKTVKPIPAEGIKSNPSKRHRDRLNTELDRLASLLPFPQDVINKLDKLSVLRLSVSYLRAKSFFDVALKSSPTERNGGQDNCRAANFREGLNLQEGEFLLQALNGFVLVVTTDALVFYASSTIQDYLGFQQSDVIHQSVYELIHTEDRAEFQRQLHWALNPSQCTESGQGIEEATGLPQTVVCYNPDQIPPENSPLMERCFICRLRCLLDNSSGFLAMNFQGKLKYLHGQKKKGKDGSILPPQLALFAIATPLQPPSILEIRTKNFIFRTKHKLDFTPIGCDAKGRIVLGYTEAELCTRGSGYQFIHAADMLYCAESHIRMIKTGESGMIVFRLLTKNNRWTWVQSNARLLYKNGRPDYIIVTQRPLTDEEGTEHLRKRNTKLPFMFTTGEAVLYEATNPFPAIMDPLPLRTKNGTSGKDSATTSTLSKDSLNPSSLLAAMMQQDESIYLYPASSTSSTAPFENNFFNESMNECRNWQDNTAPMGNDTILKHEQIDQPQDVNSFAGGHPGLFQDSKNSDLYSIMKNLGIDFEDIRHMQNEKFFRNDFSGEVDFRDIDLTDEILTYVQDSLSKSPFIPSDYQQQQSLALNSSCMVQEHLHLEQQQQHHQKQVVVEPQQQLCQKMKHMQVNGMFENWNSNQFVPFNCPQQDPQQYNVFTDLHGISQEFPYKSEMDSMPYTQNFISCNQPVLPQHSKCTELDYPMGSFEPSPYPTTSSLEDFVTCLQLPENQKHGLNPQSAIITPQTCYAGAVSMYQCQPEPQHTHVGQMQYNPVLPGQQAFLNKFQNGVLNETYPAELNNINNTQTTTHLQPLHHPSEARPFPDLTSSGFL
ssDAF12 agonist – activators of S. stercoralis DAF-12 nuclear receptor | HEK293 ssDAF-12/GRIP1 lit1-tk-luc reporter, luminescence; % of 3 µM dafachronic acid response | activation, % at 6.8 µM | actives 1% (n = 370,000);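 active means activation above the mean over all tested compounds plus 3 SD, cut at about 0.9% in these data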;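 further: 0% = DMSO-only wells and 100% = 3 µM delta7-dafachronic acid wells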
Numbers without * were called inactive; . = no result given. A selection: hits, their analogues and other compounds. The true share with any hit is near 5.7%.

SMILES	hcDAF-12 act	hgDAF-12 ag	DAX1 inh-1	DAX1 inh-2	AHR activator	ssDAF12 agonist
O=C(NCCCc1ccccc1)c1cccs1	2.4	5.1	0.9	1.4	-0.2	-1.4
COc1cc(N)ccc1NC(=O)c1cccs1	-0.4	2.5	0.5	0.6	60.3*	-0.5
c1ccc2c(c1)ccc1[nH]c3c(c12)CCCC3	-0.4	-6.8	0.7	-1.1	.	-0.7
Cn1c(-c2ncc(F)cc2F)cc2onc(-c3c(F)cccc3Cl)c2c1=O	9.3*	9.8	1.5	6.4*	50.2*	1.3*
Cc1ccc2c(c1)C1CC(C)(O2)N(c2cccc(C(=O)NC3CCN(Cc4ccccc4)CC3)c2)C(=O)N1 (configuration not stated)	-1.4	0.2	0.0	0.4	-3.6	-1.0
CN(C)c1cccc2c1c(NC(=O)Nc1ccccc1)nn2C	-0.7	-1.2	-0.9	4.3*	16.1	-1.0
COc1cc(NC(=O)c2ccccn2)cc(OC)c1OC	-1.0	0.4	-0.5	1.0	4.8	-0.9
Cc1cc(SCCOc2ccccc2)nc(N)n1	-2.5	7.2	1.6	5.1*	1.0	-0.5
O=[N+]([O-])c1ccccc1C1Nc2cccc3cccc(c23)N1	1.3	-2.7	0.0	1.0	74.8*	-0.4
O=[N+]([O-])c1cccc(-c2cc(-c3cc(Br)ccc3O)[nH]n2)c1	-2.0	-0.9	-1.0	-1.3	9.5	-1.0
O=c1[nH]c2ccccc2c(O)c1Cc1ccccc1	-1.6	-1.9	-0.8	4.7*	-1.7	-1.4
O=C1C=C(N2CCCCC2)C2(CCCCC2)O1	0.0	1.6	-0.7	-0.4	-1.2	-0.6
COCC1CN(CCc2ccc(F)cc2)S(=O)(=O)c2c(F)cccc2O1 (configuration not stated)	-0.9	-0.3	-1.2	.	.	0.2
CN(C)C(CNC(=O)c1cc(-c2ccco2)nc2ccccc12)c1ccccc1 (configuration not stated)	-0.6	-3.7	-0.1	-0.4	13.7	-1.4
O=P(c1ccccc1)(c1ccccc1)C(O)c1ccccn1 (configuration not stated)	-1.4	1.3	-0.3	.	0.2	1.2*
COc1ccc(C)cc1NC(=O)C(OC(=O)c1ccc([N+](=O)[O-])o1)c1ccccc1 (configuration not stated)	-1.5	-5.4	-0.7	-0.6	47.2*	-0.5
Cc1cccc(CCNC(=O)C2CCCN(c3cnccn3)C2)c1 (configuration not stated)	-2.9	-1.9	-1.5	-1.0	73.4*	-1.3
COC(c1ccccc1)c1nnc(CCC(=O)N(C)C(C2CC2)C2CC2)o1 (configuration not stated)	0.9	6.7	0.3	5.2*	10.5	-0.6
Cc1ccc2nc(-c3cccc(Cl)c3)c(Cc3ccccc3C(F)(F)F)n2c1	4.6	8.8	3.1	.	.	0.1
COc1ccc(N2C(=O)NC(NS(=O)(=O)c3ccccc3)(C(F)(F)F)C2=O)cc1 (configuration not stated)	0.1	0.7	0.0	0.1	-2.0	-0.7
CCOC(=O)c1cc2nc(-c3ccccc3)cc(C)n2n1	0.7	-0.8	-0.1	0.0	0.5	-1.2
CCOc1ccc(N=Nc2c(C)[nH]n(-c3ccccc3)c2=O)cc1	2.7	-2.2	0.1	3.6	49.7*	-0.8
Cn1c(CNC(=O)c2ccccc2F)cc2ccccc21	4.1	0.9	0.4	1.2	49.5*	-0.7
Cc1nc2ccc(NC(=O)Cc3ccsc3)cc2s1	5.8*	5.9	1.7	0.9	17.1	1.3*
CCc1cc2c(nc1CC)CCCN2S(=O)(=O)c1ccc(F)cc1	-0.6	-3.6	0.0	.	.	-1.5
SMILES	hcDAF-12 act	hgDAF-12 ag	DAX1 inh-1	DAX1 inh-2	AHR activator	ssDAF12 agonist
CC(=O)c1ccc(NC(=O)CSc2nccn2C)cc1	0.1	4.7	0.5	1.4	-0.3	-1.3
CCC1NC(=O)c2cc3ccccc3cc2-n2c1nc1cc(F)ccc1c2=O (configuration not stated)	0.2	-3.9	-0.1	-0.8	.	-0.4
CC(C)(C)c1ccc(C2=CC(c3ccccc3F)n3ncnc3N2)cc1 (configuration not stated)	-0.1	2.2	-0.1	0.3	26.5	-1.3
O=C(c1ccccc1)c1cc2cc(Cl)ccc2[nH]1	3.4	4.7	0.7	1.9	4.0	0.9
CCOC(=O)c1cnn2c(C)cc(-c3ccccc3)nc12	4.0	6.9	2.4	4.3*	0.3	-0.5
CCCNC(=O)C1(C)CCCN(Cc2c(F)cccc2F)C1 (configuration not stated)	0.1	-4.2	-0.3	.	.	-1.4
COc1ccc(C2CC(=O)C(c3ccccc3)=CN2Cc2ccccc2)cc1 (configuration not stated)	-1.8	-1.2	-1.7	.	.	-0.6
Cc1cc(C(F)(F)Cl)n2ncc(-c3ccccn3)c2n1	2.0	-0.1	-0.1	2.1	63.6*	1.2*
Cn1c(-c2ccccc2F)cc2onc(-c3ccccc3)c2c1=O	4.3	12.3*	5.0*	5.5*	-9.5	-0.1
CC(O)CNc1nc2sc3c(c2c(=O)n1CCc1ccccc1)CCCCC3 (configuration not stated)	-0.4	2.3	-0.5	6.5*	5.2	-1.2
CNc1nc(Nc2ccc([N+](=O)[O-])cc2)nc(OCC(F)(F)F)n1	-2.4	-0.6	-0.1	1.7	62.2*	-0.9
Nc1nonc1-n1nnc(C(=O)N/N=C/c2cccc(F)c2)c1CN1CCCC1	0.4	-1.5	-0.8	2.0	-1.9	-1.4
CNc1nc(-c2ccc3c(c2)CCN3C(=O)c2cccc(F)c2)cs1	0.3	10.7*	-0.9	0.0	6.6	-1.1
CCCCOc1ccc(-c2csc(N)n2)cc1[N+](=O)[O-]	1.8	10.8*	2.0	2.7	-6.0	-0.5
COc1cc2c(cc1OC)/C(=C/c1ccc(Cl)cc1)C(=O)OC2	-2.4	-3.4	-0.8	-0.5	58.9*	-1.3
COc1cc(/C=N/NC(=O)c2cc(-c3ccc4c(c3)OCO4)n[nH]2)ccc1O	1.0	6.0	0.4	-2.2	128.2*	-1.7
COc1ccccc1C(=O)NNC(=O)c1ccc2ccccc2c1	-0.4	0.0	-0.4	0.9	25.1	-1.1
O=C(O)c1cccc(NC(=O)c2ccccc2NC(=O)c2ccco2)c1	-1.8	0.4	-0.6	1.2	0.3	-1.2
O=C1Nc2ccc(Br)cc2C1Cc1ccccc1F (configuration not stated)	0.0	-0.3	0.1	-0.5	57.3*	-1.2
